The full list was thinned out, with hits kept by preference.
Shiga inhibitor – blocks Shiga toxin action in Vero cells; inhibition, % at 38.7 µM; 9.2% of 290,000 active; Vero cells, Shiga toxin protein synthesis inhibition reporter; in the data active means inhibition mostly above about 28%, no sharp cut-off; inactive means mostly below about 43%
AmpC inh detg – inhibitors of E. coli AmpC beta-lactamase with detergent | 0.041% of 370,000 active | AmpC hydrolysis of nitrocefin, absorbance 480 nm, 0.01% Triton | Potency, µM (series often up to 114 µM), hits mostly inhibitors | P00811 | AID 485294; further: nearly all actives have a fitted effect of over 25% in size
Target sequence (P00811 whole entry, looked up): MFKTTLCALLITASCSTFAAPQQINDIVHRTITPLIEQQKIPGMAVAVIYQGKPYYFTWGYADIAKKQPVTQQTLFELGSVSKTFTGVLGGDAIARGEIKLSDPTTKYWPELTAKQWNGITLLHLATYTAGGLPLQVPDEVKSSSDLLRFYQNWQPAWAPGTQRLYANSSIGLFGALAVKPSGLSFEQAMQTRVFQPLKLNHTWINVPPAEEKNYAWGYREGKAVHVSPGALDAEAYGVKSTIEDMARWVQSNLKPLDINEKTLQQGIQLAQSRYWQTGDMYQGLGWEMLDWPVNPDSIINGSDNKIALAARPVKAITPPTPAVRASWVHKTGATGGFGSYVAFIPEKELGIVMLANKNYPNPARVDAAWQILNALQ
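20 mM phosphate pH 7.0 + 0.01% (detergent screen) or 0.0001% Triton X-100; 5.3 nM AmpC reagent; cpd preinc 15 min RT; nitrocefin (800 uM stock) to start; A480 q20 s × 4 min; Activity was normalised to no-enzyme and no-compound control wells.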
AmpC no deterg – blocks E. coli AmpC beta-lactamase in detergent-free assay | AmpC nitrocefin hydrolysis, absorbance 480 nm, 0.0001% Triton | Potency, µM (top dose mostly 57.1 µM), most hits filed as inhibitors | 0.52% of 330,000 active | AID 485341; further: nearly all actives have a fitted effect of over 20% in size
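20 mM phosphate pH 7.0 + 0.01% (detergent screen) or 0.0001% Triton X-100; 5.3 nM AmpC reagent; cpd preinc 15 min RT; nitrocefin (800 uM stock) to start; A480 q20 s × 4 min; Activity was normalised to no-enzyme and no-compound control wells.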
SARS PLpro yeast – SARS-CoV PLP inhibition in yeast; S. cerevisiae expressing SARS-CoV PLpro, growth rescue; Potency, µM (doses to about 32.9 µM), usual class: activators; 0.19% of 330,000 active; AID 485353; calls by dose curve; further: nearly all actives have a fitted effect of over 55% in size
AMA1 RON2 block – disrupts binding of P. falciparum AMA1 to RON2; 0.2% of 360,000 active; AlphaScreen AMA1-biotinylated RON2 peptide binding; Potency, µM (highest dose often 58.2 µM), most hits filed as inhibitors; further: nearly all actives have a fitted effect of over 45% in size
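AMA1 (3D7) with his tag at 25 nM final met compounds first, then biotinylated RON2 peptide at 25 nM; detection used donor plus acceptor beads, 10 µg/mL apiece, read by AlphaScreen after 30 min at room temperature.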
CHX counter – affects cycloheximide protein synthesis inhibition readout, counter-screen. cell reporter, cycloheximide protein synthesis inhibition counterscreen. max response, %. 12% of 300,000 active; in the data active means max response mostly above about 13%, no sharp cut-off; inactive means mostly below about 14%; further: read at 38.3 µM for the half of the compounds with a filed dose
Large screens that a line does not name were inactive. Unless noted, the call rests on the fitted dose curve; in most records, active means well fitted curve in the direction sought with a large enough effect; inconclusive means small, poorly fitted or top-dose-only effect, or another doubt; inactive means no such curve, though single readings can be large; an effect the other way counts as inactive or inconclusive.

c1ccc(CSc2ccc(-c3cccs3)nn2)nc1	Shiga inhibitor 51, CHX counter 44
O=S(=O)(Nc1cccc(-c2cn3ccsc3n2)c1)c1ccc(F)cc1	Shiga inhibitor 106, CHX counter 25
CSc1nccc(-c2nn(-c3ccc(C)cc3)ccc2=O)n1	none
CN(C)c1ccc(-c2nnn(CC(=O)Nc3ccccc3N3CCOCC3)n2)cc1	none
CC(=O)c1ccc(S(=O)(=O)N2CCC(C(=O)Nc3ncc(C)s3)CC2)cc1	none (no result: Shiga inhibitor, AmpC inh detg, CHX counter)
CC(C)COc1ncnc2c1sc1nc3c(cc12)COC(C)(C)C3	Shiga inhibitor 21 (no result: AMA1 RON2 block)
O=C(CCC1COc2ccccc2O1)Nc1ccc(Cl)cn1 (stereo not drawn)	Shiga inhibitor 31, CHX counter 14
O=C(CC(c1ccccc1)c1ccccc1)Nc1ccc2c(c1)OCCO2	none
CCOC(=O)/C(C#N)=C/c1cc(C)n(-c2ccccc2)c1C	Shiga inhibitor 110.7, CHX counter 49.9
O=S(=O)(Nc1ccc(N2CCCCC2)cc1)c1ccc(F)cc1F	AMA1 RON2 block inconclusive, CHX counter 16
CCCCCCCCC(=O)N/N=C/c1ccccn1	none
Cc1c(C(=O)NCc2ccco2)sc2nc(-c3ccccc3)cn12	Shiga inhibitor 66, CHX counter 54
CCOC(=O)C1CCCN(C(=O)c2cc3c(=O)n4ccccc4nc3s2)C1 (stereo not drawn)	none
CC(C)(C)C(=O)O/N=C(\N)COc1cccc(Cl)c1	Shiga inhibitor 99, CHX counter 44
CC(=O)Nc1ccccc1C(=O)C(=O)Nc1cccc(C(=O)N2CCC3(CC2)OCCO3)c1	none
O=C1C(NS(=O)(=O)c2cccs2)=C(N2CCN(Cc3ccccc3)CC2)C(=O)c2ccccc21	AMA1 RON2 block 28.2µM
C/C(=N\NC(=O)c1c(Cl)cnn1C)c1ccc(NC(=O)c2ccncc2)cc1	CHX counter 16
COC(=O)c1ccc(CNC(=O)CCC(=O)N2CCOCC2)cc1	none (no result: Shiga inhibitor, AmpC inh detg, CHX counter)
CCC1=NN2C(=N)/C(=C/c3ccc(OS(=O)(=O)c4ccc(C)cc4)c(OC)c3)C(=O)N=C2S1	none
COc1cc2ccc(C(C)=NOC(C)=O)cc2cc1OC	none (no result: Shiga inhibitor, AmpC inh detg, AmpC no deterg, SARS PLpro yeast, CHX counter)
CCCS(=O)(=O)N1CCCC(C(=O)Oc2ccc(C)c(C)c2)C1 (stereo not drawn)	none
COc1ccccc1C(=O)NNC1=C(C(=O)C(F)(F)F)CCC1	Shiga inhibitor 84, CHX counter 17
Cc1ccccc1C(=O)N(CC(=O)Nc1sc(C)c(C)c1C(N)=O)C1CCCC1	AmpC inh detg inconclusive
COc1ccc(CNC(=O)CCCn2ncn3c(cc4occc43)c2=O)cc1	none
CCOc1ccc(NC(=O)C(=O)N/N=C/c2ccccc2F)cc1	none
Cc1cc(C(=O)OCC(=O)NC2CCS(=O)(=O)C2)c(C)n1-c1ccccc1 (stereo not drawn)	none
CCOc1ccc(S(=O)(=O)N(C(C)=O)c2ccc3oc(C)c(C(=O)OC)c3c2)cc1	none (no result: Shiga inhibitor, AmpC no deterg, SARS PLpro yeast, AMA1 RON2 block, CHX counter)
Cc1ccc(NC(=O)[C@@H](CC(C)C)NC(=O)[C@@H]2Cc3ccccc3CN2)cc1	Shiga inhibitor 61.4
CCN(CC)C(=O)c1ccc(COc2ccccc2Br)o1	none
COc1ccc(-c2csc(Nc3cccnc3)n2)cc1	Shiga inhibitor 99, CHX counter 52 (no result: AmpC no deterg, SARS PLpro yeast)
NNC(=O)c1nc2ccccc2s1	none (no result: Shiga inhibitor, AmpC inh detg, AmpC no deterg, SARS PLpro yeast, CHX counter)
O=C1/C(=C/c2ccccc2)CCCc2ccccc21	Shiga inhibitor 96, CHX counter 63
Cc1ccccc1OCC(=O)NC(=S)Nc1ccc(N2CCOCC2)c(Cl)c1	none
O=C(Cc1ccc(Cl)cc1)Nc1ccc(NC(=O)c2ccccc2)cc1	none
CC(C)N1C(=O)S/C(=C/c2cccnc2)C1=O	CHX counter 20
CCCn1nc(NS(=O)(=O)c2ccccc2[N+](=O)[O-])c2cc3ccccc3nc21	none
Cc1cc(=O)oc2cc(NC(=O)c3ccccc3Cl)ccc12	Shiga inhibitor 86.5, CHX counter 40.0
CC(CC(=O)N1CCc2ccccc21)c1ccccc1 (stereo not drawn)	CHX counter 18
c1ccc(-c2noc(COc3ccc4c(c3)OCO4)n2)cc1	Shiga inhibitor 54.6, AmpC inh detg inconclusive, CHX counter 25.7
Nc1ccc(N(CCO)CCO)cc1	none
Cc1c(C)c2ccc(O[C@@H]3O[C@H](CO)[C@H](O)[C@H](O)[C@H]3O)c(C)c2oc1=O	none
C=CCN=c1scc(-c2ccc3c(c2)NC(=O)CO3)n1/N=C(\C)c1ccccn1	none
O=C(CSc1ccc(-c2ccc(F)cc2)nn1)N1CCCCC1	Shiga inhibitor 49.1, AmpC inh detg inconclusive
CCN(CC)C(=O)COc1cc(C)c(Cl)c(C)c1	AmpC inh detg inconclusive
O=C(c1cc2c(=O)n3ccccc3nc2s1)N1CCN(c2cccc(Cl)c2)CC1	none
C(=N\Nc1nc2ccccc2[nH]1)/c1c[nH]c2ccccc12	Shiga inhibitor 67, CHX counter 54
O=C(c1ccc(COc2ccc(F)cc2)o1)n1cccn1	none
CNC(=O)c1sc(-c2ccc(Cl)cc2)nc1C	Shiga inhibitor 112.2, CHX counter 52.8 (no result: AmpC no deterg, SARS PLpro yeast)
COCC1CCCCN1C(=O)c1cc(COc2ccc3ncccc3c2)on1 (stereo not drawn)	none
CN(C(=O)CSc1nc(-c2ccc(F)cc2)cs1)C1CCS(=O)(=O)C1 (stereo not drawn)	AmpC inh detg inconclusive
O=C1/C(=C/Nc2cccc([N+](=O)[O-])c2)CCc2ccccc21	AMA1 RON2 block inconclusive, CHX counter 81
CC(C)(C)c1ccc(C(=O)NC(=O)CSc2n[nH]c(N)n2)cc1	none (no result: Shiga inhibitor, CHX counter)
Oc1ccc(/C=N/n2cc(-c3ccccc3)[nH]c2=S)cc1	AmpC inh detg inconclusive, AmpC no deterg 31.6µM
Cc1noc(C)c1C(=O)N(CC(C)C)c1nc2ccccc2s1	none
Cc1nc(-c2ccc(NC(=O)C3CCCCC3)cc2)cs1	Shiga inhibitor 137, CHX counter 43
Fc1ccc2[nH]c3c(N4CCc5ccccc5C4)ncnc3c2c1	none
Cn1cc(C(=O)Nc2ccccn2)c(=O)c2ccccc21	Shiga inhibitor 47.3, CHX counter 19.7
Cc1cc(C(=O)COC(=O)c2ccc[nH]c2=O)c(C)n1-c1ccccc1F	none
Cc1ccc(-c2cc(C(=O)NCc3ccco3)no2)cc1	Shiga inhibitor 43, CHX counter 28
c1ccc(C2CC(c3ccccc3)n3ncnc3N2)cc1 (stereo not drawn)	AmpC inh detg inconclusive
O=C(CN1CCCN(Cc2ccc(F)cc2)S1(=O)=O)Nc1ccc2c(c1)OCCO2	none (no result: Shiga inhibitor, AmpC no deterg, SARS PLpro yeast, AMA1 RON2 block, CHX counter)
COCCn1c(C)cc(C2=NNC(=Nc3ccccc3F)SC2)c1C	Shiga inhibitor 103.8, CHX counter 94.8
CC(=O)c1cnc2nc(SCc3cccc(C)c3)nn2c1C	CHX counter 9.4
N/C(Cc1ccc(Cl)cc1Cl)=N\OC(=O)c1cccs1	Shiga inhibitor 52, AmpC no deterg 0.32µM
c1ccc(CSc2nnc3ccc(-c4cccs4)nn23)nc1	Shiga inhibitor 61.2
N#Cc1cc2c(nc1SCC(=O)N1CCOCC1)CCCCC2	Shiga inhibitor 101, CHX counter 42
Cc1[nH]c2ccccc2c1/C=N/NC(N)=S	none
